# Reference: PubChem BioAssay AID651994 (Sanford-Burnham Center for Chemical Genomics, 2013)
# About 790 (32%) of roughly 2,500 compounds were called active.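 How the source made its calls: active means mean cytotoxicity at 5 µM above about 25% (limit read from the data); inactive means the rest.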 This excerpt belongs to a sample that is enriched for actives.
# Test: cell viability loss, Sufu-null reporter line – ATP luminescence, single concentration, cytotoxicity control for Gli-SUFU antagonist project, confirmation (AID 651994);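 further: cells exposed to compound overnight for roughly 16 to 18 hours; plate controls were DMSO wells with cells for no effect and medium without cells for full effect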
# Conditions: Sufu-KO-LIGHT cells cytotoxicity, at 5 µM, active compounds read high
row,Compound,cytotoxicity
1,CCOc1cccc(=NC2CCCCC2)c2c(C)[nH]c(C)c12,32.3% (active)
